Experimental data reported in PMC4081100, “A DNA-binding-site landscape and regulatory network analysis for NAC transcription factors in Arabidopsis thaliana”.

Assays:
Test in all cases: universal protein binding microarray (PBM); transcription factors of Arabidopsis thaliana; high values mean tight binding
GST-ANAC092(1-176) = molecular target: T1, GST-ANAC092(1-176) (Arabidopsis thaliana, UniProt Q9FKA0 1-176); conditions: protein: recombinant; tags: GST; chain copies: 2; dsDNA, one strand shown
T1 sequence: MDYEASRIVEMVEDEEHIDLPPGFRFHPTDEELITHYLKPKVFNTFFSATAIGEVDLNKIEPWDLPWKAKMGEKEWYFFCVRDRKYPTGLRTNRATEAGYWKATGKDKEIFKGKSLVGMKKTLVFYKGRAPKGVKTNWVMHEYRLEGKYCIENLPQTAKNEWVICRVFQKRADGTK
Outline: (§1)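 Each value is a normalised enrichment score (E-score) describing binding. The GST-tagged proteins, NAC-domain, full-length or DNA-binding-domain, were induced in cells (zinc-finger proteins with zinc acetate added) and purified on glutathione–Sepharose 4B. They were applied at 200 to 500 nM final, in duplicate, to double-stranded custom all-10-mer Agilent 4 × 180K arrays, and gapped and ungapped 8-mers were scored.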

GST-ANAC019 NAC domain = molecular target: T2, GST-ANAC019 NAC domain (Arabidopsis thaliana, UniProt Q9C932 14-162); conditions: protein: recombinant; tags: GST; chain copies: 2; dsDNA, one strand shown
T2 sequence: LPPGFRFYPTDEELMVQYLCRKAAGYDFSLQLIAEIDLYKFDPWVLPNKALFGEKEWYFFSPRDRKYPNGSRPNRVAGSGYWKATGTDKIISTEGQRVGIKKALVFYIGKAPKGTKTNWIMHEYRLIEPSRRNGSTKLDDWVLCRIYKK
Outline: as §1

GST-ANAC055(1-171) = molecular target: T3, GST-ANAC055(1-171) (Arabidopsis thaliana, UniProt Q9LDY8 1-171); conditions: protein: recombinant; tags: GST; chain copies: 2; dsDNA, one strand shown
T3 sequence: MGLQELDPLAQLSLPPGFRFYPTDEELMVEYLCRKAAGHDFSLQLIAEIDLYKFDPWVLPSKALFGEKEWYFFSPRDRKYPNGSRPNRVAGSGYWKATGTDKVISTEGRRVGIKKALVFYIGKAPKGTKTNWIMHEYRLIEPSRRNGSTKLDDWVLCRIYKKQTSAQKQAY
Outline: as §1

GST-ATAF1 NAC domain = molecular target: T4, GST-ATAF1 NAC domain (Arabidopsis thaliana, UniProt Q39013 7-158); conditions: protein: recombinant; tags: GST; chain copies: 2; dsDNA, one strand shown
T4 sequence: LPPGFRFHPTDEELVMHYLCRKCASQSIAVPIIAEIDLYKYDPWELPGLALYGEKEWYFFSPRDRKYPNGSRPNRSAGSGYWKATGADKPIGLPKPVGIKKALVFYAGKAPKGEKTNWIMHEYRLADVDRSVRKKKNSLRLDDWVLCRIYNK
Outline: as §1

[1] = molecular target: T5, GST-ANAC092(1-285) full length (Arabidopsis thaliana, UniProt Q9FKA0 1-285); conditions: protein: recombinant; tags: GST; chain copies: 2; dsDNA, one strand shown
T5 sequence: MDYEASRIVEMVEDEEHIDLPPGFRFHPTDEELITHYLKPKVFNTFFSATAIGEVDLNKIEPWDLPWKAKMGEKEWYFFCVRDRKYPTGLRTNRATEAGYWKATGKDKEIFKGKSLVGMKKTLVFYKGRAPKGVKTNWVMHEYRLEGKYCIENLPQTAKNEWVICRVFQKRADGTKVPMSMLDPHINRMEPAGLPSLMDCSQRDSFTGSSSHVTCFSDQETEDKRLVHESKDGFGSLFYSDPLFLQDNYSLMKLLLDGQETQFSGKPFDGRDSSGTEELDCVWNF
Outline: as §1

GST-NAP(1-166) = molecular target: T6, GST-NAP(1-166) (Arabidopsis thaliana, UniProt O49255 1-166); conditions: protein: recombinant; tags: GST; chain copies: 2; dsDNA, one strand shown
T6 sequence: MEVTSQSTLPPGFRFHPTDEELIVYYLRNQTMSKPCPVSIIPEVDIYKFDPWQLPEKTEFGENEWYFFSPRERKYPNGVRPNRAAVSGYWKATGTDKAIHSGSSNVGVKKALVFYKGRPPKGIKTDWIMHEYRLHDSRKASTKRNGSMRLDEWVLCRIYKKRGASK
Outline: as §1

GST-NTL8 NAC domain = molecular target: T7, GST-NTL8 NAC domain (Arabidopsis thaliana, UniProt Q9XIN7 14-156); conditions: protein: recombinant; tags: GST; chain copies: 2; dsDNA, one strand shown
T7 sequence: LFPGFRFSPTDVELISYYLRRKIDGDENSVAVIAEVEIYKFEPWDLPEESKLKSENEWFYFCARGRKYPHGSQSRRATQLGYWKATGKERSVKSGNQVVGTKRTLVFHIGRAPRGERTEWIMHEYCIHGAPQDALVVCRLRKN
Outline: as §1

GST-VND3 NAC domain = molecular target: T8, GST-VND3 NAC domain (Arabidopsis thaliana, UniProt Q9FH59 12-162); conditions: protein: recombinant; tags: GST; chain copies: 2; dsDNA, one strand shown
T8 sequence: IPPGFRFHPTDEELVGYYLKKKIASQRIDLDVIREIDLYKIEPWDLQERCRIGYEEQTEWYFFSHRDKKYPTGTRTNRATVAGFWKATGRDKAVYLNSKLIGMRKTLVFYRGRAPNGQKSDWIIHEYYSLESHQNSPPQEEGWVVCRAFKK
Outline: as §1

GST-VND7 NAC domain = molecular target: T9, GST-VND7 NAC domain (Arabidopsis thaliana, UniProt Q9C8W9 9-158); conditions: protein: recombinant; tags: GST; chain copies: 2; dsDNA, one strand shown
T9 sequence: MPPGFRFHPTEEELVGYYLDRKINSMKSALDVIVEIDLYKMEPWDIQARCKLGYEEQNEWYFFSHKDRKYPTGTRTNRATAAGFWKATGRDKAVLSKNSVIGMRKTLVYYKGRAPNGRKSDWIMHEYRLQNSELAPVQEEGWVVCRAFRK
Outline: as §1

GST-WRKY1(266-371) = GST-WRKY1(266-371) (Arabidopsis thaliana, UniProt Q9SI37 266-371); conditions: protein: recombinant; tags: GST; dsDNA, one strand shown
GST-WRKY1(266-371), sequence (Q9SI37 266-371): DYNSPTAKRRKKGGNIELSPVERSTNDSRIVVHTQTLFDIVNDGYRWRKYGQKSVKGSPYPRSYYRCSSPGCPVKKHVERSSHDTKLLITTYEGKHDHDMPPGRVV
Outline: as §1

GST-NST2(1-184) = molecular target: T10, GST-NST2(1-184) (Arabidopsis thaliana, UniProt Q9M274 1-184); conditions: protein: recombinant; tags: GST; chain copies: 2; dsDNA, one strand shown
T10 sequence: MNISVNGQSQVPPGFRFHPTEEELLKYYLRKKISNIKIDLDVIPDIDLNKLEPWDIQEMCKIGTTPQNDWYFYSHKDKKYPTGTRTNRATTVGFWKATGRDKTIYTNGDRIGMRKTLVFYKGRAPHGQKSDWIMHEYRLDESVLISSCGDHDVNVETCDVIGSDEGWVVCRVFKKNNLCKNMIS
Outline: as §1

GST-SND1(1-203) = molecular target: T11, GST-SND1(1-203) (Arabidopsis thaliana, UniProt Q9LPI7 1-203); conditions: protein: recombinant; tags: GST; chain copies: 2; dsDNA, one strand shown
T11 sequence: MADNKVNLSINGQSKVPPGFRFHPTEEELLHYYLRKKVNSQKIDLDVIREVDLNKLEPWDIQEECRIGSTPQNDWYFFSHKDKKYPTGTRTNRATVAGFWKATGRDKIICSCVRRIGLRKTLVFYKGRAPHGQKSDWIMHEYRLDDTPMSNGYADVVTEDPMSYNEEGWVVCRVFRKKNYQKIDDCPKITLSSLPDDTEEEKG
Outline: as §1

GST-NTL6(1-168) = GST-NTL6(1-168) (Arabidopsis thaliana, UniProt Q9SCK6 1-168); conditions: protein: recombinant; tags: GST; chain copies: 2; dsDNA, one strand shown
GST-NTL6(1-168), sequence (Q9SCK6 1-168): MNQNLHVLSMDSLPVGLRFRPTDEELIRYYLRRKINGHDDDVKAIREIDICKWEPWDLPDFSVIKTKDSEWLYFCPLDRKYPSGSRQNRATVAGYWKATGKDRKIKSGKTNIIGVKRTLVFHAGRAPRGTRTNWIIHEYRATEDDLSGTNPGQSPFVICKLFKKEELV
Outline: as §1

| Sequence | binding signal (GST-ANAC092(1-176)) [E-score] | binding signal (GST-ANAC019 NAC domain) [E-score] | binding signal (GST-ANAC055(1-171)) [E-score] | binding signal (GST-ATAF1 NAC domain) [E-score] | binding signal [1] [E-score] | binding signal (GST-NAP(1-166)) [E-score] | binding signal (GST-NTL8 NAC domain) [E-score] | binding signal (GST-VND3 NAC domain) [E-score] | binding signal (GST-VND7 NAC domain) [E-score] | binding signal (GST-WRKY1(266-371)) [E-score] | binding signal (GST-NST2(1-184)) [E-score] | binding signal (GST-SND1(1-203)) [E-score] | binding signal (GST-NTL6(1-168)) [E-score] |
| --- | --- | --- | --- | --- | --- | --- | --- | --- | --- | --- | --- | --- | --- |
| ACTAGTCA | 0.0862 | 0.0985 | 0.134 | 0.0655 | 0.0648 | 0.0759 | 0.128 | 0.108 | 0.0656 | 0.435 | – | – | – |
| CACACGCC | 0.396 | 0.207 | 0.124 | 0.145 | 0.428 | – | – | – | – | – | 0.134 | 0.119 | – |
| AAGTCAAA | 0.0569 | 0.084 | – | 0.16 | – | 0.102 | – | 0.0889 | 0.106 | 0.488 | 0.0885 | – | 0.135 |
| ATTGACCA | 0.0698 | – | 0.072 | 0.107 | 0.0788 | – | 0.163 | 0.129 | 0.0794 | 0.482 | – | – | – |
| ACACGACT | 0.104 | 0.411 | 0.364 | 0.336 | 0.171 | 0.179 | – | 0.309 | 0.265 | 0.312 | 0.19 | – | – |
| ATCGCGTG | 0.382 | – | – | – | 0.441 | – | – | – | – | – | 0.135 | 0.266 | – |
| ACTCAACC | 0.366 | – | 0.0786 | 0.117 | 0.408 | – | – | – | – | – | 0.221 | 0.381 | – |
| CTTTTGAC | 0.158 | – | 0.114 | 0.168 | 0.0903 | – | – | 0.12 | 0.101 | 0.448 | – | – | 0.0997 |
| ATTTCCTC | – | – | – | – | – | – | 0.437 | – | – | – | 0.115 | 0.091 | 0.148 |
| GTCAACGA | – | – | – | – | – | – | – | 0.0713 | 0.104 | 0.486 | – | – | – |
| CTAAGGAA | 0.125 | – | – | – | 0.128 | – | 0.246 | – | – | – | 0.144 | 0.306 | 0.47 |
| TGAGGAAA | 0.0937 | – | – | – | – | – | 0.429 | – | – | – | 0.105 | 0.172 | 0.106 |
| GGAGGGAA | – | 0.104 | – | – | – | 0.074 | 0.421 | – | – | – | – | 0.0554 | 0.0867 |
| CACGCTAG | 0.389 | 0.115 | 0.101 | – | 0.426 | 0.0849 | – | – | – | – | 0.156 | 0.218 | – |
